Assay results from PubChem BioAssay (NCATS).
Records with an inconclusive call do not appear. A call without a number means that no potency is given here. The source made the active and inactive calls. Calls come from the whole dose curve; as a rule, active = well fitted curve in the direction sought with a large enough effect; inconclusive = small, poorly fitted or top-dose-only effect, or another doubt; inactive = no such curve, though single readings can be large; an effect the other way counts as inactive or inconclusive.

What was measured:
[1] = Cell Viability - LYMP2-016 (AID 984);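 note: cells exposed to compound for 24 hours at 37 °C; nearly all actives have a fitted effect of over 55% in size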
Method in brief: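 qHTS, 1536-well: 2500 LYMP2-016 cells/well, 5 hr 37 C, compound added, 24 hr 37 C, CellTiter-Glo 30 min RT, luminescence. Tetraoctylammonium bromide positive control. AC50 via Hill fit.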

[2] = Cell Viability - LYMP2-018 (AID 985);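 note: compound exposure lasted 24 hr at 37 °C; nearly all actives have a fitted effect of over 50% in size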
Method in brief: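 Acute cytotoxicity is scored as a concentration-dependent drop in intracellular ATP after 24 hr exposure of the lymphoblastoid line in complete culture medium, measured by luciferase luminescence. Potency is expressed as AC50 from Hill modelling.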

[3] = Cell Viability - LYMP2-020 (AID 986);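 note: series mostly up to about 92 µM; cells exposed to compound for 24 h at 37 °C; nearly all actives have a fitted effect of over 55% in size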
Method in brief: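 Acute cytotoxicity in a human lymphoblastoid line is scored as a concentration-dependent fall in cellular ATP after 24 hr at 37 C in complete medium. The positive control is tetraoctylammonium bromide, and potency is given as Hill-fit AC50.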

[4] = Cell Viability - LYMP2-022 (AID 987); note: nearly all actives have a fitted effect of over 55% in size
Method in brief: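 Acute toxicity in a human lymphoblastoid line is scored as decreased intracellular ATP after 24 hr compound treatment at 37 C. ATP is measured by CellTiter-Glo luminescence; curves are fitted with the Hill equation to give AC50.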

[5] = Cell Viability - LYMP2-024 (AID 988); note: nearly all actives have a fitted effect of over 60% in size
Method in brief: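 Acute toxicity is measured as concentration-dependent loss of intracellular ATP in a human lymphoblastoid line treated 24 hours at 37 C. Luciferase luminescence quantifies ATP; AC50 values come from standard Hill-equation modelling.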

[6] = Cell Viability - LYMP2-026 (AID 989);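 note: cells exposed to compound for 24 h at 37 °C; nearly all actives have a fitted effect of over 50% in size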
Method in brief: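 Concentration-dependent loss of intracellular ATP in human lymphoblastoid cells after 24 hr at 37 C, quantified by luciferase luminescence. AC50 derived from standard Hill equation.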

[7] = Cell Viability - LYMP1-002 - Assay at 24 hr (AID 993)
Method in brief: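 qHTS, LYMP1-002 lymphoblastoid, 24 h cpd, 37 C, CellTiter-Glo ATP luminescence; AC50 via Hill eq.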

[8] = Cell Viability - LYMP1-002 - Assay at 40 hr (AID 994); note: nearly all actives have a fitted effect of over 60% in size
Method in brief: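 Viability in the human lymphoblastoid line was measured as intracellular ATP via CellTiter-Glo after 40 hr compound exposure. Tetraoctylammonium bromide served as positive control.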

[9] = molecular target: DNA repair nuclease/redox regulator APEX1 (Homo sapiens) (UniProt P27695); assay: qHTS Validation Assay for Inhibitors of the Human Apurinic/apyrimidinic Endonuclease 1 (APE1) (AID 1705;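 note: TAMRA fluorescence gain over two minutes as APE1 cuts a quenched THF abasic duplex; series mostly up to about 57 µM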)
Method in brief: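 Read-out: TAMRA fluorescence (525 nm ex, 598 nm em) from cleavage of a quenched THF abasic-site duplex, 50 nM final; activity taken as intensity change between third and first of three reads 60 s apart.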

[10] = Counterscreen for APE1 Inhibitors: Fluorescent Dye Displacement Validation Assay (AID 1707)
Method in brief: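 Thiazole Orange (250 nM) bound to 50 nM TAMRA-labelled dsDNA with tetrahydrofuran abasic site; displacement by DNA-binding compounds lowers fluorescence. Buffer 50 mM Tris-HCl pH 7.5, 50 mM NaCl, 2 mM MgCl2, 0.01% Tween-20; endpoint read at 480/540 nm.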

[11] = qHTS for differential inhibitors of proliferation of Plasmodium falciparum line 7G8 (AID 1815);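 note: potency is the fitted concentration of half-maximal effect; parasite growth measured after three days of incubation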
[12] = qHTS for differential inhibitors of proliferation of Plasmodium falciparum line GB4 (AID 1816); settings: Potency: Plasmodium falciparum GB4 proliferation inhibition;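 note: potency is the fitted concentration of half-maximal effect; parasite growth measured after 72 h incubation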
[13] = qHTS for differential inhibitors of proliferation of Plasmodium falciparum line 3D7 (AID 1876); note: potency is the fitted concentration of half-maximal effect
[14] = qHTS for differential inhibitors of proliferation of Plasmodium falciparum line D10 (AID 1877);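 note: potency is the fitted concentration of half-maximal effect; parasites grown with compound for 72 h before DNA staining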
[15] = qHTS for differential inhibitors of proliferation of Plasmodium falciparum line Dd2 (AID 1882); settings: Potency: Plasmodium falciparum Dd2 proliferation inhibition; note: potency is the fitted concentration of half-maximal effect; nearly all actives have a fitted effect of over 65% in size
Method in brief: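 SYBR Green I DNA fluorescence read-out, ex 485/em 535 nm. Signals were normalized to 0.29 uM artemisinin and DMSO wells, then corrected using vehicle-only plates flanking each stack. Parasite growth ran 72 h in erythrocytes before lysis.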

[16] = qHTS for differential inhibitors of proliferation of Plasmodium falciparum line W2 (AID 1883); settings: Potency: Plasmodium falciparum W2 proliferation inhibition;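 note: potency is the fitted concentration of half-maximal effect; parasites grown with compound for 72 h before lysis and staining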
[17] = qHTS for differential inhibitors of proliferation of Plasmodium falciparum line HB3 (AID 1886); settings: Potency: Plasmodium falciparum HB3 proliferation inhibition;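 note: potency is the fitted concentration of half-maximal effect; parasites grown with compound for 72 h before SYBR Green readout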
[18] = molecular target: Ferritin light chain (Equus caballus) (UniProt P02791); assay: qHTS Validation Assay for Identification of Novel General Anesthetics (AID 2323); note: series mostly up to about 77 µM
Method in brief: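 10 uM horse-spleen apoferritin + 1-AMA (50% saturated, PBS); cpd pin-transferred, 10 min RT. Ex 380/Em 535 nm endpoint. Activity normalized between free 1-AMA and 1-AMA/apoferritin; 4-parameter Hill fit of concentration-response.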

[19] = molecular target: ATP-dependent DNA helicase Q1 (Homo sapiens) (UniProt P46063); assay: qHTS Validation Assay for Inhibitors of RecQ-Like Dna Helicase 1 (RECQ1) (AID 2353)
Method in brief: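 50 nM RECQ1T1 preincubated 15 min with compound in Tris pH 8.0 buffer with MgCl2, DTT, Tween-20 and 2.5 ug/ml poly(dI-dC); started with 200 nM TAMRA/BHQ-2 forked duplex and 2 mM ATP. Unwinding read as fluorescence (525/598 nm), two reads 2 h apart.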

[20] = molecular target: RecQ-like DNA helicase BLM (Homo sapiens) (UniProt P54132); assay: qHTS Validation Assay for Inhibitors of Bloom's syndrome helicase (BLM) (AID 2364)
Method in brief: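 50 nM BLM preincubated 15 min at room temperature with compound in pH 8.0 Tris buffer containing 2.5 ug/ml poly(dI-dC); started with 200 nM TAMRA/BHQ-2 forked duplex and 2 mM ATP (final). Unwinding read as TAMRA fluorescence increase, two reads 2 h apart.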

Sequence of ATP-dependent DNA helicase Q1 (Homo sapiens) (P46063 whole entry, looked up): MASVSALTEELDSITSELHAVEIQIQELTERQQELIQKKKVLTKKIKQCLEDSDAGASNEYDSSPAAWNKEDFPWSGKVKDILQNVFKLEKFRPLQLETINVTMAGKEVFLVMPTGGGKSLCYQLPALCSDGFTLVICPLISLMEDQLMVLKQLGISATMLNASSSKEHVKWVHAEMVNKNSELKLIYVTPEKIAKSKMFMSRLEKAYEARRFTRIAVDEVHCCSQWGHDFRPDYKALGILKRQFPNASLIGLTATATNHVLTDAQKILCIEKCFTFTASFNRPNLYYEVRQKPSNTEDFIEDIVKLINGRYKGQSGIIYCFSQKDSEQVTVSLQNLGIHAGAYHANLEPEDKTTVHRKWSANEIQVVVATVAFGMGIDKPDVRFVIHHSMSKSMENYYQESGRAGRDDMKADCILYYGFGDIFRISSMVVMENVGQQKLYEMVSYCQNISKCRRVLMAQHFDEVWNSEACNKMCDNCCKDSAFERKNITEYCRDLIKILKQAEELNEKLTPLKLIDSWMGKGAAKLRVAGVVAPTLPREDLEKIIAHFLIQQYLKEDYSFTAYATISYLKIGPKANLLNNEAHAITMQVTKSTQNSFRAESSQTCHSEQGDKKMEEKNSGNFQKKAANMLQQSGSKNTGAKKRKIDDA
Sequence of Ferritin light chain (Equus caballus) (P02791 2-175 limits assumed): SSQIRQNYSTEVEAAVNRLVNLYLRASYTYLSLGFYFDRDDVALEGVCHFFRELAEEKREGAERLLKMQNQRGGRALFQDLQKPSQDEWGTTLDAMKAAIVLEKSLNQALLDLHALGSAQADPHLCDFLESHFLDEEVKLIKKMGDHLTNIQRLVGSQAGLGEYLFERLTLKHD
Sequence of RecQ-like DNA helicase BLM (Homo sapiens) (P54132 whole entry, looked up): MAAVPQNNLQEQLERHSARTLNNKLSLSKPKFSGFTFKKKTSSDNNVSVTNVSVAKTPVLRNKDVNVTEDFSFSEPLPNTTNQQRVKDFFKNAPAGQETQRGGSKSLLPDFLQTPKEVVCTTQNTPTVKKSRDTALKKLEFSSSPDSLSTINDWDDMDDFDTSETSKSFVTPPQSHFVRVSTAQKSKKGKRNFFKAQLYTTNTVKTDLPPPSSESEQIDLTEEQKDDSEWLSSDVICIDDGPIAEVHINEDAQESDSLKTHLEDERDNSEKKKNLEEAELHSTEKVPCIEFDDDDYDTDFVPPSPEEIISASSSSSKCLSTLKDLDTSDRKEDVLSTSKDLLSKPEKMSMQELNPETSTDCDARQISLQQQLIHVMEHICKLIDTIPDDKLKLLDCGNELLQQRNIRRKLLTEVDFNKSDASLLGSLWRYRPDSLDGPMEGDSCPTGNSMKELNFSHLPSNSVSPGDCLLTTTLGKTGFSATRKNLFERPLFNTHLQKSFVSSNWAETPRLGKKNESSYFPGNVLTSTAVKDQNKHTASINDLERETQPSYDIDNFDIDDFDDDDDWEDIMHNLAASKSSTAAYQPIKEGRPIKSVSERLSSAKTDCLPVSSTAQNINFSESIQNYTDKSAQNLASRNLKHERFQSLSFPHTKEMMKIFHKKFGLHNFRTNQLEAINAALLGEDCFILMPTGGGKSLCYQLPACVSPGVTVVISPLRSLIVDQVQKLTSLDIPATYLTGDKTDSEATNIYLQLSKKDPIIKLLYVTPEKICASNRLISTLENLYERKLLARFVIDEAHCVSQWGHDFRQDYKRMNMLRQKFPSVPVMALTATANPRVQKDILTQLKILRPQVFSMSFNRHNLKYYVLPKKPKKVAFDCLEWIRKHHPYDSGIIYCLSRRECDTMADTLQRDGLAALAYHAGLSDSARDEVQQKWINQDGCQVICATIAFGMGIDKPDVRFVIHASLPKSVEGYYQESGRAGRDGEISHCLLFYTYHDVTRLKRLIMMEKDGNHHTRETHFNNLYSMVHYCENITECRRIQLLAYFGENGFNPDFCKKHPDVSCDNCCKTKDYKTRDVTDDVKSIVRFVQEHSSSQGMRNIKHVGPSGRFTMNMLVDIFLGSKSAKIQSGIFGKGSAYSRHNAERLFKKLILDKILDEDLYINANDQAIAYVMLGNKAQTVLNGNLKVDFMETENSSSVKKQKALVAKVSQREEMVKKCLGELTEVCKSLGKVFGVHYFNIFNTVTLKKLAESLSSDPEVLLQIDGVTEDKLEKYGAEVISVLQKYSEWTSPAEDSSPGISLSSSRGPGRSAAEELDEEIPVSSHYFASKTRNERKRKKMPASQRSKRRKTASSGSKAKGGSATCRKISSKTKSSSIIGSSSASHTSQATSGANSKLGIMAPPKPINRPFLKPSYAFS
Sequence of DNA repair nuclease/redox regulator APEX1 (Homo sapiens) (P27695 whole entry, looked up): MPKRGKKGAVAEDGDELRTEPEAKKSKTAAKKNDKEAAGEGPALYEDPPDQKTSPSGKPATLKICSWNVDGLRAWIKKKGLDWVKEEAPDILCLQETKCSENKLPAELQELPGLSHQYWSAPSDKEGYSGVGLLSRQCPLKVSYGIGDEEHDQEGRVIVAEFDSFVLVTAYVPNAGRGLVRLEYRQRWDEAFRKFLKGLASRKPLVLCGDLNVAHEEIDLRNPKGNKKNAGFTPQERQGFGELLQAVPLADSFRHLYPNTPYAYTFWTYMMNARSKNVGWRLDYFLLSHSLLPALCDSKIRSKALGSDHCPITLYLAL

## CN(C)CCOC(c1ccccc1)c1ccccc1 (tested in a mixture with another compound)
[1]
  outcome: inactive
[2]
  outcome: inactive
[3]
  outcome: inactive
[4]
  outcome: inactive
[5]
  outcome: inactive
[6]
  outcome: inactive
[7]
  outcome: inactive
[8]
  outcome: inactive

## NC(=NCc1ccc(Cl)c(Cl)c1)NC(=O)c1nc(Cl)c(N)nc1N
[9]
  outcome: inactive
[10]
  outcome: inactive
[11]
  Potency: 562 nM (active)
[12]
  Potency: 891 nM (active)
[13]
  Potency: 282 nM (active)
[14]
  Potency: 398 nM (active)
[15]
  Potency: 1580 nM (active)
[16]
  Potency: 1000 nM (active)
[17]
  Potency: 501 nM (active)
[18]
  outcome: inactive
[19]
  outcome: inactive
[20]
  outcome: inactive
